Experimental data: patent publication US20150023943, “REF Nuclease for Site-Specific REF-Mediated DNA Cleavage” (Wisconsin Alumni Research Foundation, published 2015)

Target: T1, φW39 ΔN59 Ref (Bacteriophage phi W39)
T1 chain: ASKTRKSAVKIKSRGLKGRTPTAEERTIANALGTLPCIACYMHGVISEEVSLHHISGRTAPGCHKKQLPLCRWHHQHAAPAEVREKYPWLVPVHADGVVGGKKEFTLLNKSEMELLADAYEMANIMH
Assay: FP; Kd value only in FIG. 6C; 15 mM Mg acetate, pH 8.5, 25 C
Settings: tags: expressed from pET21A with NdeI start Met; label: 5'-6FAM; ssDNA
Experimental: Ref proteins at 0.5-10,000 nM were incubated with 2 nM AJM25 71mer ssDNA or AJM25 annealed with AJG52 71mer to make a linear 71 bp dsDNA substrate in 25 mM Tris-acetate (pH 8.5), 3 mM potassium glutamate, 15 mM magnesium acetate, and 5% w/v glycerol at room temperature for 15 minutes. Fluorescence anisotropy (FA) was measured at 25° C., using a Tecan Infinite M1000 instrument with 470-nm excitation and 535-nm emission wavelengths for at least three replicates. The average FA values were plotted with one standard deviation of the mean shown as error. Prism software was used to convert FA values to the percent of DNA bound and apparent dissociation constants were determined using one-site, specific binding with Hill coefficient.

Sequence | binding signal
CAGAAGTAAGTTGGCCGCAGTGTTATCACTCATGGTTATGGCAGCACTGCATAATTCTCTTACTGTCATGC | 40 fold reduction in affinity
